In the library only some 1.2% were active in any assay of this set; here they are far more common.
RGS8-Gao reg: human RGS8-Galphao interaction regulation; P09471; multiplexed bead flow cytometry, RGS8-Galphao binding; actives lie on both sides; 220,000 compounds, 0.34% hits; response (percent of control binding), % at 10 µM; in the data active = response below about 60% or above about 140%; inactive = in between;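 note: Galphao activated as the GDP aluminium fluoride complex binding bead-coupled RGS8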
Target sequence (P09471 whole entry, looked up): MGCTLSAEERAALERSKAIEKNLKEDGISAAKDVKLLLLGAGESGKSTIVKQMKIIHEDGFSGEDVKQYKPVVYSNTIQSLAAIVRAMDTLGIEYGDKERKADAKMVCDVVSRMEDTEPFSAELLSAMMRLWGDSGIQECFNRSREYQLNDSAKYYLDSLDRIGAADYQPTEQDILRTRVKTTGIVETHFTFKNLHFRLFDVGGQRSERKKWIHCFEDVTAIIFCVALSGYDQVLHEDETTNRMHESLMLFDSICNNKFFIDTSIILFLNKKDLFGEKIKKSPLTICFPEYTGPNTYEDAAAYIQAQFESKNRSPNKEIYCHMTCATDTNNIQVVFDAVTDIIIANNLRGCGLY
RGS7-Gao: human RGS7-Galphao interaction regulation; P09471; Multiplexed bead flow cytometry, RGS7-Galphao binding; actives lie on both sides; binding response (% of control), % at 10 µM; 220,000 compounds, 0.35% hits; AID 1439; in the data active = binding response below about 49% or above about 150%; inconclusive = no clear call, values can overlap the other calls; inactive = in between;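 note: fluorescent Galphao held in activated GDP-AlF4 state binding bead-coupled RGS7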
GSH bead fluor: compound fluoresces at 488/530 nm on GSH beads | GSH beads flow cytometry, compound fluorescence 488/530 nm; stronger effect = higher value | fluorescence (KMESF) at 10 µM | 190,000 compounds, 0.25% hits; in the data active = fluorescence above about 89;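 note: glutathione beads carrying GST-tagged Bcl family fusion proteins plus one bare bead set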
Avidin fluor: compound fluoresces at 488/530 nm on avidin beads; compound fluorescence 488/530 nm, flow cytometry; stronger effect = higher value; fluorescence (KMESF) at 10 µM; 220,000 compounds, 0.38% hits; AID 1775; in the data active = fluorescence above about 47
RGS16-Gao HTS: modulates binding between human RGS16 and Galphao | 220,000 compounds, 0.38% hits | bead-based flow cytometry RGS16-Galphao binding, fluorescence; actives lie on both sides | binding response (% of control), % at 10 µM;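 note: Galphao activated by GDP with aluminum fluoride before binding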
Target sequence (O15492 whole entry, looked up): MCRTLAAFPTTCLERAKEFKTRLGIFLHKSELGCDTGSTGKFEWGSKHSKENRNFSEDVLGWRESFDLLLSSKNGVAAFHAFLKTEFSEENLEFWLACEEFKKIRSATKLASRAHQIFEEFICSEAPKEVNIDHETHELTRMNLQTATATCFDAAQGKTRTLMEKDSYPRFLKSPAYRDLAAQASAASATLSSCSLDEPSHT
Target sequence (P09471 whole entry, looked up): as the sequence (P09471 whole entry, looked up) above
RGS4-Gao reg: human RGS4-Galphao interaction regulation; P09471; Multiplexed bead flow cytometry, RGS4-Galphao binding; actives lie on both sides; binding response (% of control), % at 10 µM; 220,000 compounds, 0.33% hits; AID 1415; in the data active = binding response below about 49% or above about 150%; inactive = in between;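 note: fluorescent Galphao activated with aluminum fluoride binding bead-coupled RGS4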
RGS-Gao: modulates binding between human RGS4 and Galphao | shares compounds with RGS16-Gao HTS | multiplexed bead flow cytometry, RGS–Galpha-o binding | RGS4–Galpha-o binding response, % at 10 µM | 1,600 compounds, 99% hits | AID 1504;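 note: fluorescently labeled Galpha-o bound to GDP with aluminium fluoride binding biotinylated RGS beads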
Avidin counter: biotin-avidin bead binding disruption counter-screen. AID 1783. inhibition, % at 10 µM. shares compounds with RGS16-Gao HTS. 1,700 tested, under 10 active. streptavidin beads, fluorescein-biotin binding, flow cytometry;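 active = inhibition above 50%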;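 note: median green fluorescence of gated singlet beads compared with DMSO control wells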
RGS8-Gao single: RGS8-Galphao interaction regulation, single point confirmation; shares compounds with RGS16-Gao HTS; bead-based flow cytometry RGS8-Galphao binding, fluorescence; actives lie on both sides; binding response (% of control), % at 10 µM; 1,700 compounds, 3% hits; in the data active = binding response below about 72% or above about 130%; inactive = in between;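 note: Galphao activated as GDP AlF4 complex before binding bead RGS8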
RGS7-Gao confirm: confirmation of regulators of human RGS7-Galphao interaction; bead-based flow cytometry RGS7-Galphao binding; actives lie on both sides; response (percent of control binding), % at 10 µM; 1,700 compounds, 7.8% hits; shares compounds with RGS16-Gao HTS; in the data active = response below about 75% or above about 130%; inactive = in between;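 note: fluorescent Galphao activated with GDP and aluminum fluoride binding bead-coupled RGS7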
RGS16-Gao conf: confirmation of regulators of human RGS16-Galphao interaction. 1,700 compounds, 4% hits. shares compounds with RGS16-Gao HTS. bead-based flow cytometry, RGS16-Galphao binding; actives lie on both sides. response (% of control binding), % at 10 µM. AID 1838; in the data active = response below about 74% or above about 130%; inactive = in between;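 note: Galphao activated as the GDP aluminium fluoride complex binding bead-coupled RGS16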
RGS4-Gao confirm: confirmation of regulators of human RGS4-Galphao interaction; shares compounds with RGS16-Gao HTS; RGS4-Galphao binding, multiplexed bead flow cytometry; actives lie on both sides; binding response (% of control), % at 10 µM; 1,700 compounds, 4% hits; AID 1840; in the data active = binding response below about 74% or above about 130%; inactive = in between
RGS19-Gao single: confirmation of regulators of human RGS19-Galphao interaction. shares compounds with RGS16-Gao HTS. bead-based flow cytometry RGS19-Galphao binding; actives lie on both sides. response (percent of control binding), % at 10 µM. 1,700 compounds, 5% hits. AID 1841; in the data active = response below about 50% or above about 160%; inactive = in between
Of the large screens only hits and unclear results are named; the others gave an inactive call (follow-up assays come after a bar, where shown); [ ] = dose if it differs, or a comment. Unless noted, the rule behind the calls is not given here.

Cc1nccnc1Sc1ccccc1	RGS7-Gao inconclusive (no result: GSH bead fluor)
CC(C)(C)Nc1nc(Oc2ccc(=O)n(-c3ccccc3)n2)nc(N2CCOCC2)n1	none (no result: RGS8-Gao reg, RGS7-Gao, Avidin fluor, RGS16-Gao HTS, RGS4-Gao reg) | Avidin counter inactive | RGS8-Gao single inactive | RGS7-Gao confirm inactive | RGS16-Gao conf inactive | RGS4-Gao confirm inactive | RGS19-Gao single inactive
CCCCOc1ccc(C2CC(=O)NC2=O)cc1 (stereo not drawn)	Avidin fluor 79
NC1=NC(c2ccccc2)N=C(Nc2ccccc2)N1 (stereo not drawn)	RGS8-Gao reg 0.9, RGS7-Gao inconclusive, RGS16-Gao HTS -30, RGS4-Gao reg -58 (no result: GSH bead fluor) | Avidin counter inactive | RGS8-Gao single inactive | RGS7-Gao confirm inactive | RGS16-Gao conf inactive | RGS4-Gao confirm inactive | RGS19-Gao single inactive
COc1ccc(N=C(N(C)C)P(=O)(N(C)C)N(C)C)cc1	RGS8-Gao reg 150.5[activator] | RGS-Gao 138.3 | Avidin counter inactive | RGS8-Gao single inactive | RGS7-Gao confirm inactive | RGS16-Gao conf inactive | RGS4-Gao confirm inactive | RGS19-Gao single inactive
COc1ccccc1-c1c(C)nn2c(N3CCC(C)CC3)cc(C)nc12	RGS8-Gao reg 22, RGS7-Gao inconclusive, RGS16-Gao HTS 11, RGS4-Gao reg 17 (no result: GSH bead fluor) | Avidin counter inactive | RGS8-Gao single inactive | RGS7-Gao confirm inactive | RGS16-Gao conf inactive | RGS4-Gao confirm inactive | RGS19-Gao single inactive
CCOC(=O)c1cc(OCC(=O)NC(C)C(C)C)cc(C(=O)OCC)c1 (stereo not drawn)	RGS8-Gao reg 6.1, RGS7-Gao -9.7, RGS16-Gao HTS -19, RGS4-Gao reg -31 | Avidin counter inactive | RGS8-Gao single inactive | RGS7-Gao confirm inactive | RGS16-Gao conf inactive | RGS4-Gao confirm inactive | RGS19-Gao single inactive
COc1ccc(CN2CCC(C(=O)N3CCN(c4ccccc4F)CC3)CC2)cc1OC	RGS8-Gao reg 141[activator] | RGS-Gao 135
CN1CCN(Cc2oc(CO)cc(=O)c2O)CC1	none
CC1CCC2(CC1)NC(=O)N(CC(=O)c1cn(CCC#N)c3ccccc13)C2=O (stereo not drawn)	RGS7-Gao inconclusive (no result: GSH bead fluor)
CC(C)C(=O)NC(=S)N(Cc1ccccc1)Cc1ccccc1	RGS16-Gao HTS 184.0[activator] | RGS-Gao 106.5 | Avidin counter inactive | RGS8-Gao single inactive | RGS7-Gao confirm 62.5 | RGS16-Gao conf inactive | RGS4-Gao confirm 70.3 | RGS19-Gao single 170.5[activator]
O=C(Nc1nc2ccccc2n1CCN1CCOCC1)c1ccc(COc2ccccc2Br)o1	none
COc1ccc(NC(=O)CC2SC(=N)N(c3ccccc3)C2=O)c(OC)c1 (stereo not drawn)	RGS8-Gao reg 8.2, RGS7-Gao 4.1, RGS16-Gao HTS -5.4, RGS4-Gao reg 4.8 | Avidin counter inactive | RGS8-Gao single inactive | RGS7-Gao confirm inactive | RGS16-Gao conf inactive | RGS4-Gao confirm inactive | RGS19-Gao single inactive
CCNC(=S)NNC(=O)c1cc(-c2ccc(OC)cc2)nc2ccccc12	none
CCCc1cc(C(=O)N2CCN(C(c3ccccc3)c3ccccc3)CC2)no1	none
O=C(CN1N=C(c2ccc(Cl)cc2)CCC1=O)NCCN1CCc2ccccc2C1	RGS8-Gao reg 12.9, RGS7-Gao 4.0, RGS16-Gao HTS -2.4, RGS4-Gao reg 14.5 | Avidin counter inactive | RGS8-Gao single inactive | RGS7-Gao confirm inactive | RGS16-Gao conf inactive | RGS4-Gao confirm inactive | RGS19-Gao single inactive
CCc1ccc(NC(=O)C(=O)NCc2ccccn2)cc1	none
O=S1(=O)CCC(N=Cc2cc(Br)ccc2O)C1 (stereo not drawn)	RGS7-Gao 151.3[activator], Avidin fluor 49 | RGS-Gao 111.8 | Avidin counter inactive | RGS8-Gao single inactive | RGS7-Gao confirm inactive | RGS16-Gao conf inactive | RGS4-Gao confirm inactive | RGS19-Gao single inactive
O=C(CNc1cccc(S(=O)(=O)N2CCOCC2)c1)N1CCc2ccccc21	RGS7-Gao inconclusive (no result: GSH bead fluor)
NS(=O)(=O)c1ccc(-c2ccc(/C=C3\C(=O)Nc4cc(Cl)ccc43)o2)cc1	none
Cc1ccc(CSc2nnc(C(F)(F)F)n2Cc2ccc(F)cc2)cc1	none
CC(=O)c1c(C)[nH]c(C(=O)OCC(=O)Nc2sc3c(c2C#N)CCC(C)C3)c1C (stereo not drawn)	RGS7-Gao inconclusive (no result: GSH bead fluor)
Cc1ccc(-n2c(SCC(=O)Nc3nccs3)nc3c(c2=O)SCC3)cc1	none
CCOC(=O)c1[nH]c(C)c(C(=O)Nc2ccccc2F)c1C	Avidin fluor 108
O=C(COc1cccnc1[N+](=O)[O-])Nc1cccc(S(=O)(=O)N2CCCCC2)c1	none
COc1ccc(NC(=O)Nc2cc(C)ccc2OC(F)F)c(OC)c1	none (no result: RGS8-Gao reg, RGS7-Gao, Avidin fluor, RGS16-Gao HTS, RGS4-Gao reg) | Avidin counter inactive | RGS8-Gao single inactive | RGS7-Gao confirm 72 | RGS16-Gao conf inactive | RGS4-Gao confirm inactive | RGS19-Gao single inactive
COC(C(=O)Nc1ccc(S(=O)(=O)Nc2c(C)cccc2C)cc1)c1ccccc1 (stereo not drawn)	none
O=C1CNC(=S)N1CCOc1ccccc1	RGS7-Gao inconclusive (no result: GSH bead fluor)

Compound activity from PubChem BioAssay.
